“And” between values parts separate entries of the source, which are not always exact repeats. Equal values may be shown once. The source made the active and inactive calls.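 Rule for the calls, unless noted: active = compounds whose cell count with miR-34 switched on is under 0.7 times the count with it off; inactive = the rest.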
Key:
[1] = sensitizers of A549 cells to miR-34 induction, primary screen, imaging, A549 dox-inducible miR-34, nuclei and caspase counts (AID 1347080); conditions: A549 miR-34 inducible, Hoechst nuclei count, 48 h
[2] = survival rescue of mitochondrial mutant cells in low glucose, primary screen, MELAS cybrids, Rieske KO mouse fibroblasts, CellTiter-Glo (AID 1508586;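 active = mean z-score across replicates of 1.96 or higher in either the MELAS or the Rieske mutant cell line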;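 note: z relative to plate mean and SD of compound and empty wells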)
[3] = target: NAD(+) hydrolase SARM1 (Homo sapiens) (UniProt Q6SZW1); assay: SARM1 TIR NADase inhibitors, cell lysate, NAD-Glo luminescence (AID 1508614;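 active = compound whose remaining NAD level is above about 45 nM, limit read from the data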;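 note: higher remaining NAD means stronger inhibition of SARM1 NADase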); conditions: SAM-TIR HEK293T lysate NADase, at 1 µM, stronger effect = higher value
Sequence of NAD(+) hydrolase SARM1 (Homo sapiens) (Q6SZW1 whole entry, looked up, the tested form may be a part): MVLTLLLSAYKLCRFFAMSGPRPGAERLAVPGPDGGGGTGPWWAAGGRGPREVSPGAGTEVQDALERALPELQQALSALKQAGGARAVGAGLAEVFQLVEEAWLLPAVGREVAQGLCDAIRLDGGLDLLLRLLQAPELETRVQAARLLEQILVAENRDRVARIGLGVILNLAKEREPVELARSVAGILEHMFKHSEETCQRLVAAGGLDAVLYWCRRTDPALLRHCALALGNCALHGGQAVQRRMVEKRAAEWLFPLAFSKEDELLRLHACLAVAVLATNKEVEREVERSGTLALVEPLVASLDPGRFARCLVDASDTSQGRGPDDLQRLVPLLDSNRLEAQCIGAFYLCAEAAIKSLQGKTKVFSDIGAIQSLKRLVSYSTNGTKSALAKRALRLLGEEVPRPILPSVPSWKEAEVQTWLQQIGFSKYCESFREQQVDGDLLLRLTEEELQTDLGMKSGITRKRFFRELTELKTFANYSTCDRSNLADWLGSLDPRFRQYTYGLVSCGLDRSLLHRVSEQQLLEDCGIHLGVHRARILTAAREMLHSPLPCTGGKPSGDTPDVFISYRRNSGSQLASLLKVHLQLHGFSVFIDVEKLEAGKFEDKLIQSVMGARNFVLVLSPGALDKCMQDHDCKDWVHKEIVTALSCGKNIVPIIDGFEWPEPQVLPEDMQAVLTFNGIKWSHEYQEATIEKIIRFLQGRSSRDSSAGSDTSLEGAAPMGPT

[4] = target: Mitogen-activated protein kinase 7 (Homo sapiens) (UniProt Q13164); assay: ERK5 transactivation activators in reporter cells, primary screen, cell-based, HTS (AID 1508626;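 active = luciferase signal above three times the same-plate solvent-only control wells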;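 note: luciferase driven by Gal4-ERK5 fusion binding five Gal4 sites before minimal TATA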); conditions: HeLa Gal4-ERK5 transactivation, 18 h, at 5 µM, stronger effect = higher value
Sequence of Mitogen-activated protein kinase 7 (Homo sapiens) (Q13164 whole entry, looked up, the tested form may be a part): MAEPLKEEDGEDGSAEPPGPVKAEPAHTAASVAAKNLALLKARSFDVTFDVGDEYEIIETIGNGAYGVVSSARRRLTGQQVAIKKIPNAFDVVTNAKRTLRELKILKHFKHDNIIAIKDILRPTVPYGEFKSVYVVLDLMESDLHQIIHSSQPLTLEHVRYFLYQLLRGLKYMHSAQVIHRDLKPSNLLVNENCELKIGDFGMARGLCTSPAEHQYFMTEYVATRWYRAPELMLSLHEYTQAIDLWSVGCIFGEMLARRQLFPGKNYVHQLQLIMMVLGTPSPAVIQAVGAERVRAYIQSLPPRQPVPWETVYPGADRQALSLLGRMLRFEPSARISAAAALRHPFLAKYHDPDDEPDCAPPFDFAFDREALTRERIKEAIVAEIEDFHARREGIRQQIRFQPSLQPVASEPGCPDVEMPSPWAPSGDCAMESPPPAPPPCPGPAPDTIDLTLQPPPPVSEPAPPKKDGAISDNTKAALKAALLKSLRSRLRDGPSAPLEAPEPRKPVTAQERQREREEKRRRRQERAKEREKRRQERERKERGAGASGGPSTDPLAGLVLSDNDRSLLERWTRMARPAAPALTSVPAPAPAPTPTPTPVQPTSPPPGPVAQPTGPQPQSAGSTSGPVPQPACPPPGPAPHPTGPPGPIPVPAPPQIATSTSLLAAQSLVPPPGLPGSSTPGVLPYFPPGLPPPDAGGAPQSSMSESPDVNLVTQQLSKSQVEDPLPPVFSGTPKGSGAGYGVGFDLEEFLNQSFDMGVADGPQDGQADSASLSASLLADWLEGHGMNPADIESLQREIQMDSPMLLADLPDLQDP

[5] = stronger effect = lower value, cell number ratio, induced over uninduced
[6] = measured here: relative caspase fold change +Dox/-Dox
[7] = measured here: total cells with miR-34 induction, stronger effect = lower value
[8] = measured here: total cells without miR-34 induction
[9] = MELAS cybrid survival, CellTiter-Glo 48 h, stronger effect = higher value
[10] = Rieske KO mouse fibroblast survival, CellTiter-Glo 72 h

Row | Structure (SMILES) | fold change [1, 5] | fold change [1, 6] | cell count [1, 7] | cell count [1, 8] | z-score [2, 9] | z-score [2, 10] | remaining NAD [3] | luciferase signal [4]
1 | Cc1c(NC(=O)c2cccnc2)c(=O)n(-c2ccccc2)n1C | 0.892 (inactive) | 1.07 | 8460 | 9480 | 0.707 (inactive) | 0.58 | 10 nM (inactive) | 56 AU (inactive)
2 | CC[C@]12CCCN3CCc4c(n(c5ccccc45)[C@@](O)(C(=O)OC)C1)[C@@H]32 | 0.85 (inactive) | 1.33 | 8280 | 9750 | 0.291 (inactive) | -0.0307 | 10 nM (inactive) | 112 AU (inactive)
3 | N=C(N)N | 0.954 (inactive) and 0.99 (inactive) | 0.786 and 0.574 | 8580 and 8630 | 9000 and 8720 | -0.279 (inactive) | -0.172 | 10 nM (inactive) | 44 AU (inactive)
4 | Nc1ccc(C(=O)NCC(=O)O)cc1 | 0.905 (inactive) and 0.867 (inactive) and 0.907 (inactive) | 1.12 and 0.765 and 3.35 | 9600 and 8480 and 12000 | 10600 and 9780 and 13300 | -0.372 (inactive) and 0.514 (inactive) | -0.0832 and -0.331 | 10 nM (inactive) | 20 AU (inactive)
5 | O=C1c2cccc(O)c2C(=O)c2c(O)cccc21 | 0.868 (inactive) | 4.67 | 9530 | 11000 | 0.3 (inactive) | 0.397 | 10 nM (inactive) | 176 AU (inactive)
6 | Cc1cc(CC(=O)O)n(C)c1C(=O)c1ccc(Cl)cc1 | 0.925 (inactive) and 0.888 (inactive) | 1.12 and 2.44 | 9260 and 11200 | 10000 and 12600 | -0.685 (inactive) | -0.331 | 10 nM (inactive) | 96 AU (inactive)
7 | O=C(CCCCC(=O)Nc1c(I)cc(I)c(C(=O)O)c1I)Nc1c(I)cc(I)c(C(=O)O)c1I | 0.893 (inactive) | 1.51 | 9730 | 10900 | 0.645 (inactive) | -0.141 | 10 nM (inactive) | 44 AU (inactive)
8 | O=c1ccc2ccccc2o1 | 0.91 (inactive) and 0.88 (inactive) | 0.575 and 1.07 | 7780 and 10900 | 8550 and 12300 | -0.266 (inactive) | -0.22 | 10 nM (inactive) | 48 AU (inactive)
9 | CCN(CC)CCNc1ccc(CO)c2sc3ccccc3c(=O)c12 | 0.933 (inactive) and 0.872 (inactive) | 1.29 and 1.89 | 3110 and 3390 | 3340 and 3880 | 4.63 (active) | 0.873 | 10 nM (inactive) | 36 AU (inactive)
10 | O=C(COc1ccc(Cl)cc1)N1CCN(Cc2ccc3c(c2)OCO3)CC1 | 0.875 (inactive) | 1.39 | 8260 | 9440 | 0.452 (inactive) | 0.138 | 10 nM (inactive) | 84 AU (inactive)
11 | NC(N)=NS(=O)(=O)c1ccc(N)cc1 | 0.891 (inactive) and 0.893 (inactive) and 0.92 (inactive) | 1.33 and 1.72 and 4.63 | 7720 and 8610 and 11300 | 8670 and 9630 and 12200 | -0.23 (inactive) and -0.511 (inactive) | -0.172 and -0.306 | 10 nM (inactive) | 188 AU (inactive)
12 | CN1CCC(=C2c3ccccc3Sc3ccccc32)CC1 | 0.873 (inactive) | 1.16 | 7410 | 8480 | 0.363 (inactive) | 0.395 | 83 nM (active) | 64 AU (inactive)
13 | CCCCC1C(=O)N(c2ccccc2)N(c2ccc(O)cc2)C1=O (configuration not stated) | 0.952 (inactive) and 0.848 (inactive) | 0.53 and 1.48 | 8300 and 10300 | 8720 and 12100 | -1.46 (inactive) | -1.25 | 10 nM (inactive) | 144 AU (inactive)
14 | Cc1c(N(C)CS(=O)(=O)O)c(=O)n(-c2ccccc2)n1C | 0.886 (inactive) and 0.92 (inactive) | 1.09 and 6.36 | 8550 and 11500 | 9640 and 12500 | -1.12 (inactive) | -0.298 | 10 nM (inactive) | 40 AU (inactive)
15 | CN(C)CCOC(=O)C(c1ccccc1)C1(O)CCCC1 (configuration not stated) | 0.97 (inactive) and 0.896 (inactive) | 0.779 and 1.74 | 9700 and 10300 | 10000 and 11500 | 0.757 (inactive) | 0.693 | 10 nM (inactive) | 104 AU (inactive)
16 | O=C(O)CCC(=O)Nc1ccc(S(=O)(=O)Nc2nccs2)cc1 | 0.889 (inactive) and 0.92 (inactive) | 0.9 and 3.43 | 8630 and 11000 | 9720 and 12000 | 0.0389 (inactive) | 0.552 | 10 nM (inactive) | 28 AU (inactive)
17 | C=C1c2cccc(O)c2C(O)=C2C(=O)[C@]3(O)C(O)=C(C(N)=O)C(=O)[C@@H](N(C)C)[C@@H]3[C@@H](O)[C@H]12 | 0.869 (inactive) and 0.999 (inactive) | 1.25 and 1.82 | 7110 and 11900 | 8180 and 11900 | 0.00753 (inactive) | -2.31 | 10 nM (inactive) | 40 AU (inactive)
18 | Cc1ccc(C(=O)C(C)CN2CCCCC2)cc1 (configuration not stated) | 0.986 (inactive) | 0.455 | 8610 | 8730 | -0.166 (inactive) | -0.145 | 10 nM (inactive) | 40 AU (inactive)
19 | CCCCOc1ccc(C(=O)CCN2CCCCC2)cc1 | 0.869 (inactive) and 0.898 (inactive) and 0.904 (inactive) | 1.13 and 0.697 and 1.7 | 8270 and 5950 and 11300 | 9520 and 6630 and 12500 | -0.438 (inactive) and 1.08 (inactive) | 0.0294 and 0.0562 | 10 nM (inactive) | 40 AU (inactive)

Reference: PubChem BioAssay
